One assay addresses CD1E. Briefly: pooled miR-30 sensor sort-seq; sequence = guide strand. Conditions: shRNA.
TAGACTGCTGTGTTTCACCCGA gave a sensor-assay potency score (higher = more potent) of -0.381. The same measure, in the same setting: for TAAGTTTTTCAGCTCCTGCTTG the value was -0.417. Still for that read-out and setting: for TAATATCTGGATCTCGAAGGGG the value was -0.509; for TGTTCTTATTTGAACTCTGTTT, -0.835; for ATAACTGGAACAGTGACTGTAA, 0.29. The same measure, in the same setting: for ATATCCACCATGTCTCGTCAGC the value was -0.905; for TCTACAGCCAGCTAATATCTGG, -0.694; for TATCTGGATAAAACTATGGAAG, -1.28.

Take TATTTCCTTAATATCTAGGTAG: the sensor-assay potency score (higher = more potent) is -0.111. Still for that read-out and setting: to TAGGATTGTAGAGCCTGGGGAG belongs -0.471; to TTCCTTAATATCTAGGTAGCGA, -0.491. Same read-out and setting: for TTAACCGTGAGTCAACTACAAC the value was -1.49; for AATATCTGGATCTCGAAGGGGT, 0.0216; for TTTTTCAGCTCCTGCTTGCTGA, -0.242. In turn, TAGGTAGCGATTGAGCACTTTA had a sensor-assay potency score (higher = more potent) of -0.754. The same measure, in the same setting: for TATAACTGGAACAGTGACTGTA the value was 0.739; for AACTACAACCAATATGACCAGG, -0.902. In the case of TGTCTCGTCAGCATTAGGCAGG, the sensor-assay potency score (higher = more potent) was -0.59. Still for that read-out and setting: for TTCCACTTCTTCAATACTCTGT the value was 0.573; for TTTTGATCCACGATACTTGTGC, 0.208.

Consider TATTTAAGAAGATTTGTGGGGC, for which the sensor-assay potency score (higher = more potent) turned out to be 0.193.

The target in another assay is CD27. Described as above. Conditions: shRNA.
TTCTATGCTGGTCACAGTCCTT registered a sensor-assay potency score (higher = more potent) of -1.06. Same read-out and setting: for TTTCCTTCGTTGATGGAGGAAC the value was -0.814. Regarding TATATTTCCTTCGTTGATGGAG, the sensor-assay potency score (higher = more potent) was -0.211. On the same count and under the same terms, to TGTAACGACAAGGCTCTGCAGG belongs -0.28. On to TTTTCGGTAATCCTCCTGGATG, for which the sensor-assay potency score (higher = more potent) is -1.32. Same read-out and setting: for TCTGGCAGCACAGCTTTCCCTG the value was -1.15; for TAAAATCGGAGCTGCACAGGGA, 0.114; for TAGCATGTGGGTCTTTCGCAGC, -0.998. Still for that read-out and setting: to TGGAAGAGGATCACACTCGGTG belongs -0.658; to TTGTTTGATCTATATTTCCTTC, -0.475.

Regarding ATCTATATTTCCTTCGTTGATG, the sensor-assay potency score (higher = more potent) was -1.32.

TTTGATCTATATTTCCTTCGTT registered a sensor-assay potency score (higher = more potent) of 0.393. TCACACTCGGTGCACTCCTTGT had a sensor-assay potency score (higher = more potent) of -1.13.

With TTTCGCAGCAGGAAGTGTGTTT, the sensor-assay potency score (higher = more potent) was 0.0361. On the same count and under the same terms, to TGAAAACAAGGAACATTCCAGA belongs -0.449; to TGCAAGGATCACACTGAGCAGC, -1.06.

Take TCACACTGAGCAGCCTTTCTAT: the sensor-assay potency score (higher = more potent) is -1.13. The same measure, in the same setting: for AAGGATGCGAATAAAATCGGAG the value was -0.423.
Further: reference of the scale not given here.
